{"source": "PubChem BioAssay (NCATS)", "note": "Results filed as inconclusive are left out. A call without a number means that no potency is given here. The source made the active and inactive calls. Calls come from the whole dose curve; as a rule, active = well fitted cell-killing curve with a large enough effect; inconclusive = small, poorly fitted or top-dose-only effect, or effect the other way; inactive = no such curve, though single readings can be large or run the other way. Potency is the fitted concentration of half-maximal effect.", "data": [{"assay": "Quantitative High-Throughput drug screen in 47 multiple myeloma cell lines against the NCATS MIPE library collection: OPM2_DSMZ cell viability assay (AID 1919872); note: nearly all actives have a fitted effect of over 30% in size", "conditions": "OPM2 myeloma viability, CellTiter-Glo ATP luminescence, 48 h; series mostly up to 45.8 µM", "source_text": "PI: Beverly A. Mock Ph.D.\nLaboratory of Cancer Biology and Genetics,\nCenter for Cancer Research, National Cancer Institute,\nNational Institute of Health, Bethesda, Maryland\nDrug resistance and disease progression are common in multiple myeloma (MM) patients, underscoring the need for new therapeutic combinations. […] We hypothesized that effective combinations would reduce MYC expression and enhance p16 activity. […] These preclinical data identify potentially useful drug combinations for evaluation in drug-resistant MM and reveal potential mechanisms of combined drug sensitivity.\nDescribed herein is the primary MIPE qHTS used to cherrypick compounds. Validated compounds were then further tested for potential synergistic activiy.\n[1] Peat TJ, Gaikwad SM, Dubois W, Gyabaah-Kessie N, Zhang S, Gorjifard S, Phyo Z, Andres M, Hughitt VK, Simpson RM, Miller MA, Girvin AT, Taylor A, Williams D, D'Antonio N, Zhang Y, Rajagopalan A, Flietner E, Wilson K, Zhang X, Shinn P, Klumpp-Thomas C, McKnight C, Itkin Z, Chen L, Kazandijian D, Zhang J, Michalowski AM, Simmons JK, Keats J, Thomas CJ, Mock BA. Drug combinations identified by high-throughput screening promote cell cycle transition and upregulate Smad pathways in myeloma. Cancer Lett. 2023 Aug 1;568:216284. doi: 10.1016/j.canlet.2023.216284. Epub 2023 Jun 24. PMID: 37356470; PMCID: PMC10408729.\nSEQUENCE No. (e.g., 1, 2, 3, etc.); […] (e.g., Cells, Incubation, Reagent, etc.); VALUE and DESCRIPTION.\n1; Cells; 5 uL; white, solid bottom 1536-well Greiner assay plate.\n2; Compounds; 23 nL; Kalypsis pin tool (Wako USA) equipped with a 1536-well pin head to transfer to the assay plates.\n3; Incubation; 48 hours; 37C incubation.\n4; Reagent;5uL; CellTiter Glo (Promega).\n5; Detector; 425V; Luminescence; Viewlux PerkinElmer.\nNOTES (numbers refer to Sequence numbers above)\n1. The cell-based screening methods employed in this study were like those previously published. Briefly, the corresponding myeloma cell lines were screened in 1,536-well plates with 500 cells, 5-uL per well for inhibition of cell viability (assessed by measuring ATP levels with CellTiterGlo).\n2. NCATS MIPE 4.0 library of approved and investigational drugs were added using the Kalypsis pin tool. Wells treated with DMSO only for 100% viability and media only wells for 0% viability were used as controls.\n3. The assay plates were covered and incubated for 48 hours in a 37C, 5% CO2 incubator with controlled humidity.\n4. After 48 hours, CellTilter-GloTM luminescent substrate mix (Promega) reagent was added to the assay plate and plates we incubated for 5 min at room temperature.\n5. Signal was measured as median relative luminescence units on a ViewLux (PerkinElmer) multiplate reader.\n[1] Heske CM, Davis MI, Baumgart JT, Wilson K, Gormally MV, Chen L, Zhang X, Ceribelli M, Duveau DY, Guha R, Ferrer M, Arnaldez FI, Ji J, Tran HL, Zhang Y, Mendoza A, Helman LJ, Thomas CJ. Matrix Screen Identifies Synergistic Combination of PARP Inhibitors and Nicotinamide Phosphoribosyltransferase (NAMPT) Inhibitors in Ewing Sarcoma. Clin Cancer Res. 2017 Dec 1;23(23):7301-7311. doi: 10.1158/1078-0432.CCR-17-1121. Epub 2017 Sep 12. PMID: 28899971; PMCID: PMC6636827.", "values": [{"molecule": "Cn1cc(-c2ccc3nnc(Sc4ccc5ncccc5c4)n3n2)cn1", "Potency": "inactive"}, {"molecule": "C[C@]12C=CC(=O)C=C1CC[C@@H]1[C@@H]2[C@@H](O)C[C@@]2(C)[C@@H]1CC[C@]2(O)C(=O)CO", "Potency": "inactive"}, {"molecule": "O[C@@H](COc1cccc2ncccc12)CN1CCN(C2c3ccccc3[C@@H]3[C@H](c4ccccc42)C3(F)F)CC1", "note": "(stereo not given in full)", "Potency": "inactive"}, {"molecule": "N#Cc1c(N(CC(=O)O)CC(=O)O)sc(C(=O)O)c1CC(=O)O", "Potency": "inactive"}, {"molecule": "O=C(O)CCNc1cc(N2CCc3ccccc3CC2)nc(-c2ccccn2)n1", "Potency": "inactive"}, {"molecule": "CCOC(=O)N1CCN([N+]([O-])=NOc2cc(ON=[N+]([O-])N3CCN(C(=O)OCC)CC3)c([N+](=O)[O-])cc2[N+](=O)[O-])CC1", "Potency": "18.7 µM (active)"}, {"molecule": "CCC(C)SSc1ncc[nH]1", "note": "(stereo not given)", "Potency": "5.9 µM (active)"}, {"molecule": "Cc1ccc(C(=O)N(CCCN)[C@@H](c2nc3cc(Cl)ccc3c(=O)n2Cc2ccccc2)C(C)C)cc1", "Potency": "inactive"}, {"molecule": "CC(=O)OCC(=O)[C@@]1(O)CC[C@H]2[C@@H]3CCC4=CC(=O)C=C[C@]4(C)[C@@H]3[C@@H](O)C[C@@]21C", "Potency": "inactive"}, {"molecule": "C[C@H](c1ccc(F)cc1CCCC(=O)O)N(c1cc(F)ccc1F)S(=O)(=O)c1ccc(Cl)cc1", "Potency": "3.32 µM (active)"}, {"molecule": "COC(=O)Nc1ccc(-c2nc(N3CCOCC3)c3cnn(C4CCN(C(=O)OC)CC4)c3n2)cc1", "Potency": "2.35 µM (active)"}, {"molecule": "CCN(CCO)CCCOc1ccc2c(Nc3cc(CC(=O)Nc4cccc(F)c4)[nH]n3)ncnc2c1", "Potency": "inactive"}, {"molecule": "CNC(=O)c1cc(Oc2ccc(NC(=O)Nc3ccc(Cl)c(C(F)(F)F)c3)c(F)c2)ccn1", "Potency": "18.7 µM (active)"}, {"molecule": "Cc1ccc(S(=O)(=O)OCC(=O)Nc2ccc(C(=O)O)c(O)c2)cc1", "Potency": "inactive"}, {"molecule": "CC(C)C[C@@H](N)[C@H](O)C(=O)N[C@H](C(=O)N[C@H](C(=O)N[C@@H](CC(=O)O)C(=O)O)C(C)C)C(C)C", "Potency": "inactive"}, {"molecule": "Cc1nc2c([nH]1)CCN(C(=O)c1ccc(NC(=O)c3ccccc3-c3ccccc3)cc1)c1ccccc1-2", "Potency": "inactive"}, {"molecule": "COc1cc(F)c(C(C)C)cc1-c1ccc(C(F)(F)F)cc1CN1C(=O)O[C@H](c2cc(C(F)(F)F)cc(C(F)(F)F)c2)[C@@H]1C", "Potency": "inactive"}, {"molecule": "CCC=CC[C@H]1C(=O)CC[C@@H]1CC(=O)OC", "Potency": "inactive"}, {"molecule": "C[C@@H](N)c1ccc(C(=O)Nc2ccnc3[nH]ccc23)cc1", "Potency": "inactive"}, {"molecule": "C[C@@]1(C(=O)Nc2ccc(F)nc2)CCCN1c1nc(Nc2cc(C3CC3)[nH]n2)c2cccn2n1", "Potency": "7.43 µM (active)"}, {"molecule": "COc1c(C)c2c(c(O)c1CC=C(C)CCC(=O)OCCN1CCOCC1)C(=O)OC2", "Potency": "13.2 µM (active)"}, {"molecule": "CCCCC[C@H](O)C=C[C@H]1[C@H](O)CC(=O)[C@H]1CCCCCCC(=O)O", "Potency": "inactive"}, {"molecule": "C[C@H]1O[C@@H](n2cc(F)c(=O)[nH]c2=O)[C@H](O)[C@H]1O", "Potency": "inactive"}, {"molecule": "O=C(Nc1ccccc1)Nc1ccc(-c2ccc(C(=O)[C@H]3CCC[C@H]3C(=O)O)cc2)cc1", "Potency": "inactive"}, {"molecule": "O=C1NC(=O)C(=Cc2ccc(-c3ccc(F)cc3O)o2)S1", "Potency": "inactive"}, {"molecule": "CC[C@]1(O)C[C@H]2CN(CCC3=c4ccccc4=N[C]3[C@@](C(=O)OC)(c3cc4c(cc3OC)N(C)[C@H]3[C@@](O)(C(N)=O)[C@H](O)[C@]5(CC)C=CCN6CC[C@]43[C@@H]65)C2)C1", "Potency": "0.0074 µM (active)"}, {"molecule": "Cc1ccc(C2=Nc3ccc(Cl)cc3OC2)cc1", "Potency": "inactive"}, {"molecule": "OCCn1cc(-c2ccc3c(c2)CCC3=NO)c(-c2ccncc2)n1", "Potency": "inactive"}, {"molecule": "CN1CCC(COc2cnc(-c3cccc(Cn4nc(-c5cccc(C#N)c5)ccc4=O)c3)nc2)CC1", "Potency": "inactive"}, {"molecule": "C[C@@H](NC(=O)c1ncnc(N)c1Cl)c1ncc(C(=O)Nc2cc(C(F)(F)F)c(Cl)cn2)s1", "Potency": "9.35 µM (active)"}, {"molecule": "Nc1[nH]nc2nnc(-c3c(-c4ccccc4)nn4ccccc34)cc12", "Potency": "inactive"}, {"molecule": "Cc1nc(C(=O)NCC(=O)O)c(O)c2ccc(Oc3ccccc3)cc12", "Potency": "inactive"}, {"molecule": "O=C(O)Cc1cccc(OCCCN(Cc2cccc(C(F)(F)F)c2Cl)CC(c2ccccc2)c2ccccc2)c1", "Potency": "inactive"}, {"molecule": "Fc1ccc(C(c2ccc(F)cc2)N2CCN(CC=Cc3ccccc3)CC2)cc1", "Potency": "inactive"}, {"molecule": "CN1C(=O)C(Cc2c[nH]c3ccccc23)NC1=S", "note": "(stereo not given)", "Potency": "inactive"}, {"molecule": "O=C1Nc2ccc(I)cc2C1=Cc1cc(Br)c(O)c(Br)c1", "Potency": "inactive"}, {"molecule": "NC1(C(=O)N[C@@H](CCO)c2ccc(Cl)cc2)CCN(c2ncnc3[nH]ccc23)CC1", "Potency": "13.2 µM (active)"}, {"molecule": "CC(C)c1onc(-c2c(Cl)cccc2Cl)c1COc1ccc(C=Cc2cccc(C(=O)O)c2)c(Cl)c1", "Potency": "inactive"}, {"molecule": "CC1(C)OC2CC3C4CC(F)C5=CC(=O)C=CC5(C)C4C(O)CC3(C)[C@]2(C(=O)CO)O1", "note": "(stereo not given in full)", "Potency": "inactive"}, {"molecule": "NS(=O)(=O)c1cc(Cl)c(Cl)c(S(N)(=O)=O)c1", "Potency": "inactive"}]}]}
